# Compounds with a hit are over-represented: about 0.43% of the library has one in this group of screens.
# RGS12 GoLoco inh: inhibitors of human Gai1-RGS12 GoLoco interaction (red fluorophore); P63096; Gai1:RGS12 GoLoco peptide FP, rhodamine, 10 min; Potency, µM (series often up to 61.6 µM), for the others: at the top dose activity, negative = inhibition, most hits filed as inhibitors; actives 0.44% (n = 230,000); active = well fitted inhibition curve with a large enough effect, not every such curve was filed as active; inactive = no such curve, though single readings can be large or run the other way; note: potency is the fitted concentration of half-maximal effect; % is set by controls: 0 for no effect and ±100 for the full control effect; nearly all actives have a fitted effect of over 30% in size
# Menin-MLL FL inh: inhibitors of human menin-MLL interaction, wild-type MLL peptide | 290,000 tested, under 10 active | FP activity change, % at 61.4 µM | Fluorescence polarization, fluorescein-MLL peptide displacement from menin | AID 1766; active = well fitted curve in the direction sought with a large enough effect in the polarisation, not every such curve was filed as active; inconclusive = small, poorly fitted or top-dose-only effect, or effect the other way, or a change in a side signal; inactive = no such curve, though single readings can be large or run the other way; the % refers to the polarisation; note: % of control where 0% means no effect
# Tb PFK block: blocks T. brucei phosphofructokinase; actives 0.17% (n = 330,000); T. brucei PFK, ADP-Glo luminescence; O15648; Potency, µM (titrated, usually from 57.5 µM), without a hit: top-dose activity, negative = inhibition, most hits filed as inhibitors; active = well fitted inhibition curve with a large enough effect; inconclusive = small, poorly fitted or top-dose-only effect, or effect the other way;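 note: potency is the fitted concentration of half-maximal effect; 0% = uninhibited 1x PFK enzyme wells and -100% = no-enzyme wells; nearly all actives have a fitted effect of over 60% in size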
#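 ADP-Glo luminescence quantified ADP after 45 min at room temperature, with 1.25 nM T. brucei PFK, 0.1 mM ATP and 0.5 mM fructose-6-phosphate in pH 8.0 TEA buffer. qHTS titrations up to 57 µM; curves classified by quality.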
# CXXC DNA block: MLL CXXC-DNA interaction inhibition | Q03164 | MLL-CXXC / FITC-HOXA9 DNA fluorescence polarization | Potency, µM (highest dose often 115 µM), for inactives: at the highest dose activity change, negative = inhibition, usual class: inhibitors | actives 0.037% (n = 290,000) | AID 2662; active = well fitted inhibition curve with a large enough effect in the polarisation, with a control signal flat, not every such curve was filed as active; inconclusive = small, poorly fitted or top-dose-only effect, or effect the other way, or a change in a side signal; inactive = no such curve, though single readings can be large or run the other way; the % refers to the polarisation; note: potency is the fitted concentration of half-maximal effect
#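 Fluorescence polarization: 7 uM MLL-CXXC (stock) preincubated 5 min with compounds, then 50 nM fluorescein-HOX-A9 DNA (stock) added; 30 min ambient. Buffer 50 mM Tris-HCl pH 7.5, 50 mM NaCl, 1 mM DTT, 0.05% BSA.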
# Menin MLL FP TR: displaces Texas Red mutant MLL peptide from human menin. Potency, µM (titrated, usually from 61.6 µM), without a hit: at the highest dose FP activity change, negative = inhibition, usual class: inhibitors. Menin + Texas Red MLL mutant peptide, fluorescence polarization. actives 0.23% (n = 270,000). O00255; active = well fitted inhibition curve with a large enough effect in the polarisation, with a control signal flat, not every such curve was filed as active; inconclusive = small, poorly fitted or top-dose-only effect, or effect the other way, or a change in a side signal; inactive = no such curve, though single readings can be large or run the other way; the % refers to the polarisation; note: potency is the fitted concentration of half-maximal effect; % of control where 0% means no effect
# Target sequence (O00255 whole entry, looked up): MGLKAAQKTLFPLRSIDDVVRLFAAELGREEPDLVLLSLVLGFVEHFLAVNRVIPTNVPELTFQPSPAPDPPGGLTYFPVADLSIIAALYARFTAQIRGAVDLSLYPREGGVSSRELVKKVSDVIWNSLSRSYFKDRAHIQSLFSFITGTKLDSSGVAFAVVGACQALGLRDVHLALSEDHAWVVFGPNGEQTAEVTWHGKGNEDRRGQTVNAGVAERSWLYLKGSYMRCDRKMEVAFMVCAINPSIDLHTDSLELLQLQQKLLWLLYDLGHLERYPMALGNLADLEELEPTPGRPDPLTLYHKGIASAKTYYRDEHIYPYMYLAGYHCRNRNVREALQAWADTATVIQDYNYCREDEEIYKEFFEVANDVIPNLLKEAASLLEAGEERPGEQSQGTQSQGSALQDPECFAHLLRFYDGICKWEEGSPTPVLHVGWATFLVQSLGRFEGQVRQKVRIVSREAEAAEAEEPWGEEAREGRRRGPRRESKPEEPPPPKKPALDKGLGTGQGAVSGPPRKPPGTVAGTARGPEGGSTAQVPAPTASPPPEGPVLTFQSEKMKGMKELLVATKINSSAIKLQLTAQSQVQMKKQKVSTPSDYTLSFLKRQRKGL
# * hit, by the source's call; ? = inconclusive; . = no result shown; ! = repeats disagree; [ ] = remark or other dose.
SMILES,RGS12 GoLoco inh,Menin-MLL FL inh,Tb PFK block,CXXC DNA block,Menin MLL FP TR
Nc1ccc(N(CCO)CCO)cc1,8.9µM*,?,-12%,-2%,?
CCN(CC)c1ccc(N)cc1,167%,.,0%,.,.
CC(N)(C(=O)O)c1ccc(S(=O)(=O)O)cc1 (configuration not stated),7%,.,.,.,.
COc1ccc(C2=NNC(c3cc(Cl)cc4c3OCOC4)C2)c(O)c1 (configuration not stated),-12%,2,0%,29%,-18%
O=C1C(Cl)=C(Cl)C(=O)C(Cl)=C1Cl,0.22µM*,?,.,.,?
NC(N)=Nc1nc2ccc([N+](=O)[O-])cc2[nH]1,0.35µM*!,-8,-2%,11%,34%
NC1=CC(=O)c2cccc3cccc1c23,32µM*,?,6%,?,-17%
O=C(/C=C/c1ccc(O)c(O)c1)OCCc1ccccc1,-6%,0,.,0%,?
CC[C@@H](C)[C@H](NS(=O)(=O)c1cccc2ccccc12)C(=O)N[C@H](C=O)Cc1c[nH]c2ccccc12,4%,.,.,.,.
Cc1c(Cl)cccc1Nc1ccccc1C(=O)O,28µM*!,-3,1%,-5%,?
O=[N+]([O-])c1ccc(C=Nc2ccc(Cl)c([N+](=O)[O-])c2)s1,-3%,1,24µM*,?,?
C[N+]1(CCOc2ccc([N+](=O)[O-])cc2)CCOCC1,18µM*,2,-7%[0.46 µM],0%,2%
CC(=O)O[C@@H]1[C@@H](O)CN[C@@H]1Cc1ccccc1,.,-1,.,.,-1%
C/C=C1/C[N+]2(C)CCC34C(=C(C=O)[C@H]1C[C@@H]32)Nc1ccccc14 (some centres not stated),.,.,-12%,.,.
Nc1ccc(C(=O)O)c(O)c1 (tested in a mixture with another compound),28µM*,-4,.,.,-8%
COc1ccc(-c2cc(=O)c3ccc(F)cc3[nH]2)cc1,6%[88.7 µM],-5[94.6 µM],.,.,50µM*
CN1CC[n+]2c(CN3C(=O)c4ccccc4C3=O)csc21,18µM*,2,-6%,3%,?
Cc1cc(=O)oc2c(C)c(OCC(=O)N3CCN(c4cccc(Cl)c4)CC3)ccc12,.,-4,21µM*,6%,-10%
Cc1nc2c([nH]1)c(=O)n(C)c(=O)n2Cc1ccco1,7%,?,.,9%,16µM*!
NC(N)=NCCC[C@H](NC(=O)[C@@H](N)Cc1ccc(O)cc1)C(=O)O,0%,.,.,.,.
N#Cc1c(N)nc2c3c(sc(=N)c2c1N)NC(=O)CC3c1ccccc1 (configuration not stated),5%,9,-4%,17%,22µM*
CC(C)(CCCCCCCCCCC(C)(C)CC(=O)O)CC(=O)O,.,4,.,.,-20%
COc1cc(OC)cc(C2=Nn3c(nnc3-c3cccc(OC)c3)SC2)c1,.,0,.,.,?
Cc1cc2c(s1)c(C=O)c(C(=O)NCc1ccccc1F)n2C,.,.,-4%,.,.
COC(=O)C1=C(C(=O)OC)[C@@H]2N(Cc3ccccc3)c3ccccc3[C@@]23C[C@@H](C(=O)OC)N(S(=O)(=O)c2ccc(Br)cc2)C3=N1,7%[14.2 µM],1[11.7 µM],.,.,?
SMILES,RGS12 GoLoco inh,Menin-MLL FL inh,Tb PFK block,CXXC DNA block,Menin MLL FP TR
CCCCCC(=O)/C=C/[C@H]1[C@H](O)CC(=O)[C@@H]1C/C=C\CCCC(=O)O,7%,16,.,.,1%
Cc1nc2ccccc2c(=O)n1Cc1ccco1,10%,0,4%,22%,.
O=C(Nc1cccc(-c2csc(Nc3ccccc3)n2)c1)c1ccccc1,2%,3,0%,5%,.
O=C(Nc1ccc(Br)cc1)c1cc([N+](=O)[O-])cc([N+](=O)[O-])c1,.,-1,0%,10%,?
O=S(=O)(Nc1cc(O)cc2cccnc12)c1ccc(Cl)s1,.,7,.,.,?
CC[N+](CC)(CC)CCOc1cccc(OCC[N+](CC)(CC)CC)c1OCC[N+](CC)(CC)CC,10µM*,5,0%,13%,-1%
C/C=C1/C[N@@+]2(C)CC[C@]34C(=C(C=O)[C@H]1C[C@H]32)Nc1ccccc14,6.3µM*,.,.,.,.
CCCCN1C(=O)/C(=C/c2ccc(N(C)C)cc2)C(=O)N(Cc2ccco2)C1=O,157%,?,-3%,?,25µM*
O=C(Nc1nc(-c2ccc3c(c2)Cc2ccccc2-3)cs1)c1ccccc1,-5%,2,0%,5%,16µM*
O=C(/C=C\c1ccc(O)c(O)c1)O[C@@H](Cc1ccc(O)c(O)c1)C(=O)O,10µM*,14,.,.,8%[24.8 µM]
COC(=O)[C@H]1C[C@@H]1[C@H](NP(=O)(c1ccccc1)c1ccccc1)c1ccccc1,-4%,0,-3%,5%,0%
N.N.N.N.N.N.N.N.N.N.N.N.N.N.O.O.[Cl-].[Cl-].[Cl-].[Cl-].[Cl-].[Cl-].[Ru].[Ru].[Ru],8%,?,.,?,25µM*
Oc1ccc(Cl)cc1C1=NNC(c2cc(Br)cc3c2OCOC3)C1 (configuration not stated),50%,14,6%,4%,10µM*
O=C(O)c1cc[c]([Hg][S]c2ncnc3nc[nH]c23)cc1,0.63µM*,.,.,.,.
Nc1ccc(O)c(C(=O)O)c1,3%,1,.,.,?
O=C(O)C[C@@H]1C(=O)O[C@@H]2C(COC(=O)c3cc(O)c(O)c(O)c3)O[C@@H](OC(=O)c3cc(O)c(O)c(O)c3)[C@@H](OC(=O)c3cc(O)c(O)c4c3[C@H]1[C@H](O)C(=O)O4)[C@H]2OC(=O)c1cc(O)c(O)c(O)c1 (some centres not stated),-13%,12,1.5µM*,28µM*,.
CCCCc1nc2c(c3c1C[C@H](C)OC3)CN(C(=O)Cc1cccc(OC)c1)CC2,4%[14.2 µM],0[11.7 µM],.,.,-9%[11.7 µM]
O=C(O)c1cc(-c2ccc(/C=c3\sc4nc5ccc(Br)cc5n4c3=O)o2)ccc1Cl,.,?,0.85µM*,?,?
O=C(O)CCSc1ncnc2nc[nH]c12,-1%[14.2 µM],.,.,.,.
COC(=O)[C@@H]1C[C@H]1[C@@H](NP(=O)(c1ccccc1)c1ccccc1)c1ccccc1,3%,1,-6%,5%,0.14µM*!
CCOC(=O)[C@@H]1[C@@H]2c3ccccc3-c3ccccc3[C@H]2C[C@H]1O,0%[14.2 µM],.,.,.,.
CC(C)C(=O)OCC(=O)[C@@]12OC(C3CCCCC3)O[C@@H]1CC1C3CCC4=CC(=O)C=C[C@]4(C)C3[C@@H](O)C[C@@]12C (some centres not stated),.,8,.,7%,3%
O=c1c2c([N+](=O)[O-])cc([N+](=O)[O-])cc2sn1-c1ccc(Br)cc1,5µM*,-3,?,19%,?
C=CCc1cccc(C2C(C)CCC3C(=O)N4C(CCC(C)C4c4cccc(CC=C)c4)C(=O)N32)c1 (configuration not stated),.,0[11.7 µM],.,.,0%[11.7 µM]

# Source: PubChem BioAssay
